Source: the supplement of paper PMC10849652
Targets with a hit are over-represented here; the source holds about 7,900 in all. About 0.6% of all pairs of compound and target were hits. Unmarked numbers belong to inactive results.

Key:
Experiment in all cases: log2 fold change, soluble protein after heating vs DMSO (PISA); higher = thermal stabilisation; K562 cells, 10 uM, 30 min; active = over 0.2 and 3.5 SD of the protein, either way, in both replicates (recomputed)
erlotinib = compound: C#Cc1cccc(Nc2ncnc3cc(OCCOC)c(OCCOC)cc23)c1 [erlotinib]
Procedure, shortened: (§1)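 K562 cells at 2×10^6 cells/mL were exposed to 10 μM compound for 30 min, then aliquots were heated for 3 min across 48°C-58°C, pooled, and extracted in PBS containing 0.5% NP-40 at 4°C. The supernatant after 21,000xg for 90 min was taken as soluble protein and measured by TMTpro 16plex LC-MS/MS with channel sums equalised. Thermal stability is reported relative to control samples, with values from duplicates. Fold changes are given on a log2 scale.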

[1] = compound: C/C(=N\NC(=O)C1=CC(=CC=C1)S(=O)(=O)N2CCOCC2)/C3=C(C=CC(=C3)Cl)O
Procedure, shortened: as §1

[2] = compound: C1=CC(=C(C=C1Cl)C2=NC3=NC=CN=C3C(=N2)NC4=CC=NC=C4)F
Procedure, shortened: as §1

[3] = compound: C1=CC(=CC=C1C2=NC3=C(N2)C=C(C=C3)C(=O)N)OC4=CC=C(C=C4)Cl
Procedure, shortened: as §1

[4] = compound: C1=CC2=C(C=CC(=C2)/C=C\3/C(=O)NC(=NCC4=CC=CS4)S3)N=C1
Procedure, shortened: as §1

[5] = compound: C1=CC2=NC=CN=C2C=C1/C=C/3\C(=O)NC(=O)S3
Procedure, shortened: as §1

[6] = compound: C1=CC=C(C=C1)C2=NC(=C(N2)C3=CC=NC=C3)C4=CC(=C(C=C4)Cl)O
Procedure, shortened: as §1

[7] = compound: C1=CC=C2C(=C1)C3=NNC4=CC=CC(=C43)C2=O
Procedure, shortened: as §1

[8] = compound: C1CCN(C1)C(=O)NC2=CC=CC(=C2)NC3=NC=C(C(=N3)NCCC4=CN=CN4)Br
Procedure, shortened: as §1

[9] = compound: C1CN(CCC1(CC2=CC=C(C=C2)Cl)N)C3=NC=NC4=C3C=CN4
Procedure, shortened: as §1

IRAK-1-4 Inhibitor I = compound: C1COCCN1CCN2C3=CC=CC=C3N=C2NC(=O)C4=CC(=CC=C4)[N+](=O)[O-] [IRAK-1-4 Inhibitor I]
Procedure, shortened: as §1

ibrutinib = compound: C=CC(=O)N1CCC[C@@H](n2nc(-c3ccc(Oc4ccccc4)cc3)c3c(N)ncnc32)C1 [ibrutinib]
Procedure, shortened: as §1

[10] = compound: CC(=O)c1cnc2ccc(-c3cc(Cl)c(O)c(Cl)c3)nc2c1N[C@H]1CC[C@H](CN(C)C)CC1
Procedure, shortened: as §1

ralimetinib = compound: CC(C)(C)Cn1c(N)nc2ccc(-c3[nH]c(C(C)(C)C)nc3-c3ccc(F)cc3)nc21 [ralimetinib]
Procedure, shortened: as §1

[11] = compound: CC(C)(O)CC(=O)NCCn1ccc2ncnc(Nc3ccc(Oc4cccc(C(F)(F)F)c4)c(Cl)c3)c21
Procedure, shortened: as §1

[12] = compound: CC(C)C1=C2N=C(C=C(N2N=C1)NCC3=CC=CC=C3)NCCCCCCN
Procedure, shortened: as §1

[13] = compound: CC(C)C[C@@H](C=O)NC(=O)[C@H](CC(C)C)NC(=O)[C@H](CC(C)C)NC(=O)OCc1ccccc1
Procedure, shortened: as §1

pinometostat = compound: CC(C)N(C[C@H]1O[C@@H](n2cnc3c(N)ncnc32)[C@H](O)[C@@H]1O)[C@H]1C[C@@H](CCc2nc3cc(C(C)(C)C)ccc3[nH]2)C1 [pinometostat]
Procedure, shortened: as §1

[14] = compound: CC1=C(C(CC(=O)N1)C2=CC=C(C=C2)C(F)(F)F)C(=O)NC3=C(C=C4C(=C3)C=NN4)F
Procedure, shortened: as §1

[15] = compound: CC1=C(C2=C(C=C1)C(=O)C3=CC=CC=C3N2CCCN)C
Procedure, shortened: as §1

Sequence of UniProt P11233 (P11233 whole entry, looked up): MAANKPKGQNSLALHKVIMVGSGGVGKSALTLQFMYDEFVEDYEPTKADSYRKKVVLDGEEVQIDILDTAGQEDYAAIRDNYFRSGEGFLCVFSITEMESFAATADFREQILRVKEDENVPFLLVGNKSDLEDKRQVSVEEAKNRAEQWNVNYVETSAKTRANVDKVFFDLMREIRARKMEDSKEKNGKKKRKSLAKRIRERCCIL
Sequence of UniProt Q9P2N5 (Q9P2N5 whole entry, looked up): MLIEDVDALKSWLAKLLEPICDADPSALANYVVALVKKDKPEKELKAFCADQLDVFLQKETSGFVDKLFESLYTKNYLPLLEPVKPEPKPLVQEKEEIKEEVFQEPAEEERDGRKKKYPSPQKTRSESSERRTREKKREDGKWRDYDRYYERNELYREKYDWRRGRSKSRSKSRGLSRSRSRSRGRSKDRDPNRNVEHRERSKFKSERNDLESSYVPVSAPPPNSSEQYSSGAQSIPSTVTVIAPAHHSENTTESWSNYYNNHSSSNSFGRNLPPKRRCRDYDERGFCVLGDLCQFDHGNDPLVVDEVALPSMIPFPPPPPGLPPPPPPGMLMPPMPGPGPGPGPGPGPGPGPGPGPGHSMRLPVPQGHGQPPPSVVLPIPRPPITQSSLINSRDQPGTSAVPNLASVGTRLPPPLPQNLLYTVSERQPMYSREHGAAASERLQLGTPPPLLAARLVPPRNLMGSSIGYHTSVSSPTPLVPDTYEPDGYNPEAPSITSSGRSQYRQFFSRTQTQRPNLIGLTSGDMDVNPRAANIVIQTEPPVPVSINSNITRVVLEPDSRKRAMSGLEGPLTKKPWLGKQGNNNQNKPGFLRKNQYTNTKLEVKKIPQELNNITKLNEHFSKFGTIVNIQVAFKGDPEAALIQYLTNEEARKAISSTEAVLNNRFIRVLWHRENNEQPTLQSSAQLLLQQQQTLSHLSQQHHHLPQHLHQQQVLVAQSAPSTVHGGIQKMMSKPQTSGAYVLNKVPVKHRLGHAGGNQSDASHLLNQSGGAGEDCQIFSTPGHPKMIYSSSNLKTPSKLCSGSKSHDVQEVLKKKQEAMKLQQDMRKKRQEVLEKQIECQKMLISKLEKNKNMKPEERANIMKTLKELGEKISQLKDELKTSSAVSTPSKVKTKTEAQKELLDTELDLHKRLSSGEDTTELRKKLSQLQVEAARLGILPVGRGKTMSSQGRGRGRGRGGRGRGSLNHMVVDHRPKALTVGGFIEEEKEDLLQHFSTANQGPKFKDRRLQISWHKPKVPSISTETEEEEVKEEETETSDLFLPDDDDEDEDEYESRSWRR
Sequence of UniProt P62070 (P62070 whole entry, looked up): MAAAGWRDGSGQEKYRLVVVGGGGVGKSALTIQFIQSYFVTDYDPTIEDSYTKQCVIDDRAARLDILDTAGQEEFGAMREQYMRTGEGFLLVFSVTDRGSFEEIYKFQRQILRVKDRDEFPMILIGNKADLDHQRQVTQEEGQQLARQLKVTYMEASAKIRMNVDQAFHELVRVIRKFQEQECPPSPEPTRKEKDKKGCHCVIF
Sequence of UniProt Q96IZ7 (Q96IZ7 whole entry, looked up): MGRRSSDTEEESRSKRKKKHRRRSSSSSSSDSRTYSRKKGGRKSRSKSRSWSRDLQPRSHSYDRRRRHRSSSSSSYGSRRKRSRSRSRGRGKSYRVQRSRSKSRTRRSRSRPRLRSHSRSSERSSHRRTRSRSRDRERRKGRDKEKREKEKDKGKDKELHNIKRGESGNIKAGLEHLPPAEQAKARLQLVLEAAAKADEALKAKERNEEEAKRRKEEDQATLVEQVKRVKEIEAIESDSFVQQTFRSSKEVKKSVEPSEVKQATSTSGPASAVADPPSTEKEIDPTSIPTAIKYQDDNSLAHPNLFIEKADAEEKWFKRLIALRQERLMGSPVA
Sequence of UniProt Q9HB40 (Q9HB40 whole entry, looked up): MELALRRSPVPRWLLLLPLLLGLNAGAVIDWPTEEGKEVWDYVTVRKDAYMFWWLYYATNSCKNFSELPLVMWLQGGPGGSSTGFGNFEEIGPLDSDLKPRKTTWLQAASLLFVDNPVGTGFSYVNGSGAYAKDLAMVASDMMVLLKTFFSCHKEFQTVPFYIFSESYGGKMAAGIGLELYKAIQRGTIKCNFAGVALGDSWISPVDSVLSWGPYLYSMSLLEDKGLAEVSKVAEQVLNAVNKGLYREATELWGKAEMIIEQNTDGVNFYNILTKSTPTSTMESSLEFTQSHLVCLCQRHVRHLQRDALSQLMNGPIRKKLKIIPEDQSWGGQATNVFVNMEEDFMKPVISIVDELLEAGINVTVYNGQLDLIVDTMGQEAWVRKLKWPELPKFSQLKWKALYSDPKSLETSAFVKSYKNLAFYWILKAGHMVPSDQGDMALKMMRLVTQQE
Sequence of UniProt P06400 (P06400 whole entry, looked up): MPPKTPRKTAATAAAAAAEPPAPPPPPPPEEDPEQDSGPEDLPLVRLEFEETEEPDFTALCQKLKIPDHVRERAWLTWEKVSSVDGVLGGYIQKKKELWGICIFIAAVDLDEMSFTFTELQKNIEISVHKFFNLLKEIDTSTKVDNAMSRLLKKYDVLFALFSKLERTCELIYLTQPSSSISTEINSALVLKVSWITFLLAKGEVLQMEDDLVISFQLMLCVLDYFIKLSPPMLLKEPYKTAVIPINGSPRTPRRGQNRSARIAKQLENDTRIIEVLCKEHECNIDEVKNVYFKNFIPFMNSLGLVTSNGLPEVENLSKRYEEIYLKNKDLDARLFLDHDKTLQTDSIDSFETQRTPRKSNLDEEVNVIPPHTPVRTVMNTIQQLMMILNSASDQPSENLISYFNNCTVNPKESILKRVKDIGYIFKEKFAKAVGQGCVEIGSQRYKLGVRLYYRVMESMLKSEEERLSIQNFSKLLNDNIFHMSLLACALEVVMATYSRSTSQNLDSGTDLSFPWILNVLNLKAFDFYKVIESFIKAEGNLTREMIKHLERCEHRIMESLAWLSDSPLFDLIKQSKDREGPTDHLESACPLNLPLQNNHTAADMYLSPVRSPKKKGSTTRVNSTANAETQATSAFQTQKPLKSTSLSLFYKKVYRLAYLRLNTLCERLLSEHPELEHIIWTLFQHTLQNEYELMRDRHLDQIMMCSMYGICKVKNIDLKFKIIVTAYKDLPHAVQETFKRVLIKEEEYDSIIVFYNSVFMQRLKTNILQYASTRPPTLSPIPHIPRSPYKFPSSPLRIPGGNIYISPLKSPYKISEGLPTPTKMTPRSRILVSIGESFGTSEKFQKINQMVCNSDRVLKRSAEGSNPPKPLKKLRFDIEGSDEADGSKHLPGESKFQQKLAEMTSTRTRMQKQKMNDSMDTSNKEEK

| Target | log2 fold change (erlotinib) | log2 fold change [1] | log2 fold change [2] | log2 fold change [3] | log2 fold change [4] | log2 fold change [5] | log2 fold change [6] | log2 fold change [7] | log2 fold change [8] | log2 fold change [9] | log2 fold change (IRAK-1-4 Inhibitor I) | log2 fold change (ibrutinib) | log2 fold change [10] | log2 fold change (ralimetinib) | log2 fold change [11] | log2 fold change [12] | log2 fold change [13] | log2 fold change (pinometostat) | log2 fold change [14] | log2 fold change [15] |
| --- | --- | --- | --- | --- | --- | --- | --- | --- | --- | --- | --- | --- | --- | --- | --- | --- | --- | --- | --- | --- |
| RB1 (UniProt P06400) | -0.007 | 0.041 | 0.012 | 0.016 | 0.124 | 0.04 | 0.034 | -0.114 | -0.065 | -0.02 | 0.015 | 0.025 | -0.761 (active) | -0.06 | -0.054 | -0.386 (active) | 0.032 | -0.006 | -0.007 | -0.035 |
| RSRC1 (UniProt Q96IZ7) | 0 | 0.135 | -0.148 | 0.071 | -0.033 | -0.057 | -0.026 | -0.073 | 0.016 | -0.1 | -0.062 | 0.034 | -0.178 | -0.01 | 0.056 | -0.071 | 0.009 | -0.017 | -0.012 | 0.047 |
| RBM27 (UniProt Q9P2N5) | 0.034 | 0.079 | 0.003 | 0.022 | -0.039 | -0.01 | -0.067 | 0.022 | -0.061 | -0.128 | -0.123 | 0.023 | -0.338 (active) | -0.045 | -0.063 | -0.479 (active) | 0.042 | 0.028 | 0.088 | 0.05 |
| RALA (UniProt P11233) | 0.087 | -0.005 | 0.033 | -0.05 | 0.005 | 0.056 | -0.076 | -0.045 | -0.066 | 0.104 | -0.005 | 0.038 | 0.018 | -0.113 | 0.096 | 0.103 | -0.033 | -0.123 | -0.024 | 0.054 |
| RRAS2 isoform 4 (UniProt P62070) | 0.002 | -0.076 | -0.046 | 0.015 | -0.006 | 0.038 | -0.015 | -0.059 | -0.085 | 0.093 | 0.011 | 0.097 | -0.009 | -0.023 | 0.242 | 0.077 | 0.005 | -0.034 | -0.019 | 0.077 |
| SCPEP1 (UniProt Q9HB40) | -0.002 | 0.017 | 0.064 | 0.015 | -0.024 | 0.058 | -0.013 | 0.017 | -0.012 | 0.079 | 0.044 | 0.072 | -0.008 | -0.005 | -0.038 | -0.5 (active) | 0.007 | -0.032 | -0.006 | 0.073 |
| RPS16 (UniProt P62249) | -0.166 | -0.108 | -0.258 | 0.049 | -0.075 | -0.043 | -0.049 | 0.002 | 0.025 | -0.2 | -0.137 | 0.036 | 0.054 | 0.032 | 0.011 | -0.02 | 0.035 | 0.102 | 0.057 | -0.6 (active) |
